Screening data from PubChem.
Ba/F3 V617F tox: reduce viability of Ba/F3 cells dependent on JAK2V617F | hit rate 1.1% among 220,000 | Ba/F3 EpoR-JAK2V617F viability, ATP luminescence | inhibition, % at 5.6 µM;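 active = inhibition above the campaign mean plus 3 SD over all tested compounds, cut at about 24% in these data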;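 note: cytokine-independent growth of Ba/F3 cells driven by EpoR plus mutant JAK2; 0% = DMSO-treated cells and 100% = JAK inhibitor I control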
APP 5UTR inh: APP translation inhibition. SH-SY5Y APP 5'UTR-luciferase reporter, luminescence. hit rate 0.82% among 190,000. inhibition, % at 2 µM;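 active = inhibition above a set limit, derived from the sample mean plus 3 SD, cut at about 45% in these data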
IEC-6 tox: kills IEC-6 intestinal cells in KLF5 counter-screen; IEC-6 cytotoxicity, luminescence viability; inhibition, % at 5 µM; hit rate 0.78% among 290,000; AID 1825; in the data active = inhibition above about 22%;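 note: 0% = plate median of test compound wells and 100% = cytotoxic reference compound wells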
KLF5 inh: kruppel-like factor 5 inhibition; AID 1700; inhibition, % at 5 µM; DLD-1 KLF5 promoter-luciferase reporter, luminescence; hit rate 0.23% among 290,000;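 active = inhibition above a per-plate limit of that plate's mean compound inhibition plus 3 SD, cut at about 60% in these data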;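 note: 0% = DMSO wells and 100% = LY294002 at 200 µM; higher means less KLF5 promoter-driven luciferase light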
BaF3 tox: counter-screen for JAK2V617F inhibitors: parental Ba/F3 viability inhibitors. CellTiter-Glo ATP luminescence. inhibition, % at 5.6 µM. hit rate 1.1% among 220,000;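 active = inhibition above a per-campaign cutoff, the mean inhibition of all tested compounds plus 3 SD, cut at about 27% in these data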;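 note: 0% = DMSO wells and 100% = JAK Inhibitor I control wells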
* hit, by the source's call; / = no result shown. Rows were chosen to be rich in hits. Some 1.9% of all compounds tested hit in one or more screens of this group.

SMILES | Ba/F3 V617F tox | APP 5UTR inh | IEC-6 tox | KLF5 inh | BaF3 tox
CC1NC(C)(C)Cc2c1ccc1ccccc21 (stereo unspecified) | 0 | 11 | 0 | 1 | 0
COc1ccc(-c2cc(-c3ccco3)[nH]c(=O)c2C#N)cc1OC | 1 | / | -9 | 2 | -4
CC(=O)O[C@@]12CO[C@@H]1C[C@H](O)[C@@]1(C)C(=O)[C@H](O)C3=C(C)[C@@H](OC(=O)[C@H](O)[C@@H](NC(=O)OC(C)(C)C)c4ccccc4)C[C@](O)([C@@H](OC(=O)c4ccccc4)[C@H]21)C3(C)C | 73* | / | 87* | 68* | 62*
CSc1nc2ccccc2n1Cc1c(Cl)cccc1Cl | 20 | -13 | -3 | -34 | 30*
CCc1ccccc1NC(=O)C1CCN(C(=O)c2ccc([N+](=O)[O-])cc2)CC1 | 1 | 2 | 3 | 9 | -2
Cc1ccc(NC(=S)N=Nc2c(O)n(C)c3ccc(S(=O)(=O)N4CCOCC4)cc23)cc1 | 2 | 69* | 5 | 7 | 7
O=C(/C=C/c1ccccc1)NNC(=O)c1cccs1 | 24* | -3 | -3 | 2 | 41*
O=C(O)c1ccccc1C(=O)N1CCN(C(=O)c2ccccc2Cl)CC1 | -1 | 2 | -7 | -45 | 5
COc1cc(NCCCCCCCN)c2ncccc2c1 | 50* | -8 | 11 | -13 | 37*
O=c1ccn([C@@H]2O[C@H](CO)[C@@H](O)[C@H]2O)c(=O)[nH]1 | -1 | 15 | -1 | -15 | 7
CCOc1ccc(/C=C(/NC(=O)c2ccc(Cl)cc2)C(=O)O)cc1OCC | -4 | / | 4 | 10 | -1
CCOc1ccc(S(=O)(=O)N2CN3CCN(C3)C2)cc1 | / | / | -2 | -34 | /
COc1cc2c(cc1O)CC[n+]1cc3c(OC)c(OC)ccc3cc1-2 | 21 | 9 | -6 | -2 | 45*
Cc1cccc(-c2nnc3n2N=C(c2ccccc2)CS3)c1 | -1 | -6 | 1 | -16 | 4
CCc1nnc(N/N=C/c2c(Cl)cccc2Cl)n1N | 3 | -10 | 62* | -13 | 5
CCOC(=O)COc1ccc2ccccc2c1/C=C/[N+](=O)[O-] | 1 | 62* | 3 | -6 | 6
O=C1C(Cl)=C(NCCCN2CCOCC2)C(=O)N1CCc1ccccc1 | 5 | 51* | 8 | 19 | 4
C#CCSc1nnc(-c2c[nH]c3ccccc23)n1C | 30* | -54 | -1 | -25 | 48*
O=C1NC(=S)S/C1=C/c1ccc(N2CCOCC2)o1 | -1 | 13 | -12 | -55 | 7
CC(C)(C)NC(=O)N1c2ccccc2Sc2ccccc21 | / | / | -2 | -49 | /
CN1/C(=C\C=N\NC(=O)c2ccc(O)cc2)C(C)(C)c2ccccc21 | 37* | -1 | 3 | -10 | 42*
CCCCC(=O)NC(c1cccs1)c1cc(Cl)c2cccnc2c1O (stereo unspecified) | 0 | 72* | 1 | 12 | 1
O=C(CCN1C(=O)/C(=C/c2ccccc2F)SC1=S)NC1C=CS(=O)(=O)C1 (stereo unspecified) | / | / | -1 | -6 | /
O=C1CC(=O)N(CCc2ccccc2)C(=O)N1CCc1ccccc1 | 1 | 9 | -1 | -49 | 5
Cc1cc(C(C)(C)C)cc(C)c1Cn1c2[n+](c3ccc(C(F)(F)F)cc31)CCCCC2 | 49* | 6 | 5 | 8 | 53*
SMILES | Ba/F3 V617F tox | APP 5UTR inh | IEC-6 tox | KLF5 inh | BaF3 tox
Cn1c(=O)c2[nH]c(COc3ccc(C(C)(C)C)cc3)nc2n(C)c1=O | 26* | / | 8 | -4 | 48*
C/C(=N\S(=O)(=O)c1ccc(C)cc1)N1CCN(S(=O)(=O)c2ccccc2)C1 | 0 | -8 | 0 | -22 | -1
CC(=O)Nc1cc[n+](C(C)C(=O)c2ccccc2)cc1 (stereo unspecified) | / | / | -2 | 1 | /
CCCc1nnc(NC(=O)CCC(=O)NCCc2ccc(Cl)cc2)s1 | / | / | 2 | 2 | /
Cc1sc(NC(=O)CCCC(=O)O)c(C(N)=O)c1-c1ccccc1 | -1 | 49* | -2 | -25 | 5
C/C(CC(C)(C)c1ccccc1)=N\NS(=O)(=O)c1ccccc1 | -3 | -21 | 0 | 5 | 1
Cc1cc(C)c(C(=O)NC2CCCc3c2cnn3-c2ccc(C)c(C)c2)c(=O)[nH]1 (stereo unspecified) | / | / | -4 | -15 | /
COCCn1c(=NC(=O)CSCC(=O)N2CCOCC2)sc2ccccc21 | / | / | 7 | -13 | /
CC(CC(=O)NC1CCCCC1)S(=O)(=O)c1ccc2c(c1)NC(=O)CO2 (stereo unspecified) | / | / | 6 | -13 | /
CCCOC(=O)C[N+](C)(C)CCOC1CC2CCC1(C)C2(C)C (stereo unspecified) | 30* | / | 2 | 24 | 46*
C=C1/C(=C\C=C2/CCC[C@]3(C)[C@@H]([C@H](C)CCCC(C)(C)O)CC[C@@H]23)C[C@@H](O)C[C@@H]1O | 45* | / | 2 | -35 | 3
